A selection: hits, their analogues and other compounds. The true share with any hit is near 3.7%.
HepG2 viability = kills HepG2 cells in TGF-b inhibitor counter-screen; HepG2 CAGA-GFP viability, ATP luminescence, 18 h; Potency, µM (top dose mostly 46.1 µM), for the others: at the top dose activity change, negative = cytotoxicity, most hits filed as cytotoxic; 0.76% of 410,000 active
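HepG2 CAGA-GFP cells (1000/well, DMEM with 1% FBS) received compound, then TGF-beta at 500 pg/mL final, and were incubated 18 hours at 37 degrees C. Viability was read by CellTiter-Glo luminescence. Media-only wells were set as complete cell-killing and DMSO as no toxicity.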
ATXN viability = viability counter-screen for ATXN expression inhibitors | S2 cells (HEK-293 line with an ATXN2-luciferase reporter) viability, CellTiter-Fluor protease fluorescence, 24 h | Potency, µM (doses to about 56.7 µM), hits mostly cytotoxic | 0.49% of 400,000 active | AID 651635; also: nearly all actives have a fitted effect of over 40% in size
GLP-1R inv ag = GLP-1 receptor (human) inverse agonism | Potency, µM (series often up to 38.3 µM), for the others: at the highest dose activity change, negative = inhibition, most hits filed as inhibitors | P43220 | 1.6% of 410,000 active | HEK293 GLP-1R CRE-luciferase, luminescence, 24 h; GLP-1R form is constitutively active; also: % is scaled to controls: 0 for no effect and ±100 for the full control effect; nearly all actives have a fitted effect of over 55% in size
Target sequence (P43220 whole entry, looked up): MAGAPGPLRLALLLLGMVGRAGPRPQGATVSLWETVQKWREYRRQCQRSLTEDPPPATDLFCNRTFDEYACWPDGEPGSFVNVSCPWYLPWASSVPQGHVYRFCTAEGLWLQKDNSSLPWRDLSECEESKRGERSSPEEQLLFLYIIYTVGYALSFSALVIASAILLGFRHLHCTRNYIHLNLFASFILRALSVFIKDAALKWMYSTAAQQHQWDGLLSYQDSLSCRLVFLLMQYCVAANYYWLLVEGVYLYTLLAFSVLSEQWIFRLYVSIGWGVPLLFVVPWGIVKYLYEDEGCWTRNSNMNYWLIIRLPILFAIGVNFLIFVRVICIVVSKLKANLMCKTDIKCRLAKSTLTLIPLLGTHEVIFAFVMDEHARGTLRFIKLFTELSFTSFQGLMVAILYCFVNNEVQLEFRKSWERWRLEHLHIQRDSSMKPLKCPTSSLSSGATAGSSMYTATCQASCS
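Luminescence readout: a drop in cAMP-driven luciferase signal flags inverse agonism at a constitutively active GLP-1R stably expressed in HEK293. Compound exposure lasted 24 hr at 37 deg C, 5% CO2.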
ATXN2 expr inh = ATXN2 expression inhibition; Potency, µM (doses to about 57 µM), for the others: at the top dose activity change, negative = inhibition, actives largely listed as inhibitors; HEK-293 ATXN2-luciferase reporter, luminescence, 24 h; 0.72% of 360,000 active; also: % is scaled to controls: 0 for no effect and ±100 for the full control effect; nearly all actives have a fitted effect of over 55% in size
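ATXN2-luciferase reporter cells (luciferase flanked by upstream and downstream ATXN2 gene portions) were treated 24 h at 37 °C with compounds at up to 57 uM. SteadyGlo luminescence gave expression; GF-AFC fluorescence gave viability.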
GLP-1R agonist = agonists of human GLP-1 receptor | 0.007% of 380,000 active | HEK293 GLP-1R CRE-luciferase, luminescence, 4-6 h; cells express a hypersensitive GLP-1R form | Potency, µM (highest dose often 45.6 µM), inactives show top-dose activation, actives largely listed as activators | P43220 | AID 624172; also: % of control where 0% means no effect
TGFb inhibitor = inhibitors of TGF-b signaling | HepG2 CAGA-GFP TGF-b/SMAD3 reporter, GFP fluorescence, 18 h; TGF-beta stimulated, 500 pg/mL final | 1.2% of 410,000 active | AID 588855 | Potency, µM (doses to about 46.1 µM), for the others: at the top dose activity, negative = inhibition, actives largely listed as inhibitors; also: % is scaled to controls: 0 for no effect and ±100 for the full control effect; nearly all actives have a fitted effect of over 65% in size
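Inhibition was scored as loss of TGF-beta-induced (500 pg/mL final, 18 hours, 37 degrees C) GFP in HEPG2 cells carrying a CAGA-GFP reporter, in DMEM with 1% FBS. Well GFP was summed per cell; Activity was normalised to unstimulated and stimulated DMSO wells, then concentration-response fitting.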
Numbers without * were called inactive; i = inactive; ? = inconclusive; nt = no result given; ! = a repeat was not active. Calls follow the shape of the dose curve; as a rule, active = well fitted curve in the direction sought with a large enough effect; inconclusive = small, poorly fitted or top-dose-only effect, or another doubt; inactive = no such curve, though single readings can be large; an effect the other way counts as inactive or inconclusive. Potency is read from the fitted curve at half-maximal effect.

SMILES	HepG2 viability	ATXN viability	GLP-1R inv ag	ATXN2 expr inh	GLP-1R agonist	TGFb inhibitor
CO/N=C1\C[C@]2(C[C@@H]3C[C@H](C/C=C(/C)C[C@@H](C)/C=C\C=C4\CO[C@@H]5[C@@H](O)C(C)=C[C@@H](C(=O)O3)[C@]45O)O2)O[C@@H](/C(C)=C/C(C)C)[C@H]1C	nt	nt	nt	nt	-5%	nt
C=CC[n+]1c(-c2ccc(Cl)cc2Cl)csc1Nc1ccc(NC(C)=O)cc1	22µM*	?	-70%	?	18%	?
CN1c2ccccc2-c2nc(SCC(=O)Nc3ccccc3C(F)(F)F)ncc2S1(=O)=O	-21%	i	-4%	3%	nt	0%
Cc1ccnc(NC(=O)c2cc(-c3ccc(Cl)s3)nc3ccccc23)c1	-10%	i	7.9µM*	9%	6%	-19%
Cc1ccc(CNC(=O)c2cnn3c(C)c(Cc4c(F)cccc4Cl)c(C)nc23)cc1	-11%	?	-23%	-26%	nt	10%
COc1cccc(CNC(=O)Cn2nc(C)c3c(C)n(-c4ccc(C)cc4)nc3c2=O)c1OC	-2%	i	-31%	-6%	-3%	-1%
O=C(Nc1ccccc1-c1ccccc1)C12CC3CC(CC(C3)C1)C2	-35%	i	2µM*	70%	2%	?
CCc1ccc(OCC(=O)N(Cc2ccc(OC)cc2)C2CCS(=O)(=O)C2)cc1 (stereo not drawn)	-23%	nt	-7%	nt	nt	?
CC(/C=C1\SC(=S)N(CCC(=O)Nc2ccccc2O)C1=O)=C\c1ccccc1	11%	?	5.6µM*	3%	-13%	-21%
O=C(O)CC/C=C\CC[C@@H]1[C@@H](N2CCCCC2)[C@@H](O)C[C@@H]1OCc1ccc(-c2ccccc2)cc1	nt	nt	nt	nt	-5%	nt
Cc1ccc(S(=O)(=O)N(CC(=O)NCCSCc2ccco2)c2cc(C)ccc2C)cc1	-18%	i	11µM*	-6%	0%	3%
CNCCOc1ccccc1C(C)(C)C	-10%	i	0%	-7%	18%	0%
CN(C)CC#CCOC(c1ccccc1)c1ccccc1	21%	i	?	1%	-3%	-11%
CCN(CC)CCN	nt	i	nt	3%	nt	nt
COc1cc(OC)c2cc(C(=O)N/N=C/c3cccc(OC)c3O)[nH]c2c1	-22%	?	-7%	3.2µM*	5%	?
Cc1cccc(C(=O)N[C@H](C(=O)Nc2cc(S(=O)(=O)N3CCCCC3)ccc2C)C(C)C)c1	19%	i	10µM*	-2%	-4%	-16%
Fc1ccc(C2CCNCC2COc2ccc3c(c2)OCO3)cc1 (stereo not drawn)	11µM*	?	?	?	9%	?
Cc1ccc(NC(=O)c2cc(C)n(-c3cccc(C)c3)c2C)cc1	-28%	i	11µM*	76%	-2%	-3%
COc1ccc(C(=O)N/N=C/c2ccc(OC)c(COc3ccc(F)cc3)c2)cc1	-39%	i	10µM*	-22%	-28%	-2%
CN(C)CCNC(=O)c1sc2nc(-c3ccccc3)cc(C(F)(F)F)c2c1N	11µM*	i	?	?	8%	?
COc1ccccc1CN1CCC(CNC(=O)c2cnn(-c3ccc(C)c(C)c3)c2C2CCN(C(=O)OC(C)(C)C)CC2)CC1	-87%	nt	?	nt	nt	?
CC(=O)O[C@]1(C(C)=O)CC[C@H]2[C@@H]3C=C(Cl)C4=CC(=O)[C@@H]5C[C@H]5[C@]4(C)[C@@H]3CC[C@@]21C	nt	nt	nt	-15%	nt	nt
O=C1CCC[C@@H]2C[C@@]3(C[C@@H]4CCN1[C@H]24)Nc1cc(Cl)c(Cl)cc1NC3=NCc1ccccc1	-32%	nt	10µM*	0%	1%	11µM*
CCCN1C(=O)c2ccccc2NC1c1ccc(OC)c(COc2ccc([N+](=O)[O-])c(C)c2)c1 (stereo not drawn)	-5%	nt	nt	nt	nt	17%
N=C(N)c1ccc(OCCCOc2ccc(C(=N)N)cc2)cc1	nt	i	nt	-5%	3%	nt
SMILES	HepG2 viability	ATXN viability	GLP-1R inv ag	ATXN2 expr inh	GLP-1R agonist	TGFb inhibitor
COc1cccc(NC(=O)CSc2nc(-c3ccccc3Cl)nc3c2Cc2c(CO)cnc(C)c2O3)c1	-1%	i	5%	-3%	nt	0%
Cc1ccc(C(=O)NCCc2nnc3n2CCN(Cc2ccc4ccccc4c2)CC3)c(C)c1	nt	i	nt	nt	nt	nt
CC(=O)c1cc2ccccc2s1	nt	i	nt	3%	nt	nt
CCOc1ccc(NC(=O)c2c(NCc3cccs3)sc3c2CCC(C)C3)cc1 (stereo not drawn)	-38%	i	?	?	nt	?
O=C(c1ccccc1)c1nn(-c2ccccc2)c(=O)cc1C(F)(F)F	1%	i	?	?	8%	1%
COc1cc2ccccc2cc1C(=O)OCC(=O)Nc1ccc(Br)cc1	-6%	nt	nt	nt	nt	-1%
CC(C)(C)CC(=O)OCC(=O)[C@@]12OC(C)(C)O[C@@H]1C[C@H]1[C@@H]3CCC4=CC(=O)C=C[C@]4(C)[C@@]3(F)[C@@H](O)C[C@@]12C	nt	i	nt	nt	nt	nt
COc1ccc(CC(N)c2csc(NC(=O)c3cc(C(C)(C)C)oc3C)n2)cc1 (stereo not drawn)	-103%	28µM*	?	?	-30%	?
Cc1ccccc1C1(CC(=O)N2CCC[C@H]2C(N)=O)CC(=O)N(C2CCCC2)C1=O (stereo partly drawn)	nt	i	nt	nt	nt	nt
Brc1ccc(-c2nc3ccc(Br)cn3c2Cc2ccccc2)cc1	4%	?	-20%	11%	6%	3%
CC(C)CC1C(=O)N(Cc2cn(CC3CCCCC3)nn2)CCS(=O)(=O)N1Cc1ccc(-c2ccc(Cl)c(Cl)c2)cc1 (stereo not drawn)	-19%	?	-21%	-5%	10%	-28%
COc1ccccc1N1CCN(C(c2ccccc2)c2nnnn2CCc2ccccc2)CC1 (stereo not drawn)	-49%	i	11µM*	-7%	0%	-12%
CN1C/C(=C/c2ccncc2)C(=O)/C(=C/c2ccncc2)C1	-4%	i	6%	5%	0%	1%
COc1cccc(C2=Cc3ccc(F)cc3C(CC(C)=O)N2c2ccc(C#CC3(O)CCCCC3)cc2)c1 (stereo not drawn)	nt	?	5µM*	-23%	0%	nt
CCN(CC)CCNc1ccc(C)c2sc3ccc(O)cc3c(=O)c12	14µM*	nt	10µM*	?	-27%	?
Cc1ncc2c(c1CNC(=O)/C=C/c1cccs1)CCN(C(=O)C1CC(=O)OC13CCCCC3)C2 (stereo not drawn)	nt	i	nt	nt	nt	nt
CCC/C=C/c1ccc(CN2C(CC(C)C)C(=O)N(Cc3cn(CCC4OCCCO4)nn3)CCS2(=O)=O)cc1 (stereo not drawn)	16µM*	nt	?	?	-3%	13µM*
CCN1CCN(Cc2ccc(NC(=O)c3cc(NC(=O)c4cc5cccc(OC)c5o4)cc(OC)c3)cc2C(F)(F)F)CC1	18µM*!	16µM*	?	8.9µM*!	-15%	?
Cc1ccc2nc(-c3ccc(SCC(=O)Nc4nnc(C)s4)nc3)[nH]c2c1	13µM*	nt	?	?	5%	11µM*
COc1ccc2c(c1)CCc1c(C(=O)N3CC4(C)CC3CC(C)(C)C4)noc1-2 (stereo not drawn)	-45%	i	13µM*	?	2%	?
O=C(OCC1(COC(=O)c2cccnc2)CCCC(COC(=O)c2cccnc2)(COC(=O)c2cccnc2)C1O)c1cccnc1	nt	i	nt	-1%	-2%	nt

Bioassay records from PubChem.
